Drawing on PubChem BioAssay AID624417 (National Center for Advancing Translational Sciences (NCATS), 2012), this text covers Potency for 101 compounds.

Molecules are shown by their SMILES. Hit rate of the full screen: of about 410,000 compounds, about 6,400 (1.6%) were called active. Another 20% or so got no clear call; they are omitted. Calls follow the shape of the dose curve; as a rule, active = well fitted inhibition curve with a large enough effect; inconclusive = small, poorly fitted or top-dose-only effect; inactive = no such curve, though single readings can be large or run the other way. Shown is part of a subset that was picked to be rich in actives. Entries that show only a call come without a potency.
Potency is read from the fitted curve at half-maximal effect.

Chain of Glucagon-like peptide 1 receptor (Homo sapiens) (P43220 whole entry, looked up): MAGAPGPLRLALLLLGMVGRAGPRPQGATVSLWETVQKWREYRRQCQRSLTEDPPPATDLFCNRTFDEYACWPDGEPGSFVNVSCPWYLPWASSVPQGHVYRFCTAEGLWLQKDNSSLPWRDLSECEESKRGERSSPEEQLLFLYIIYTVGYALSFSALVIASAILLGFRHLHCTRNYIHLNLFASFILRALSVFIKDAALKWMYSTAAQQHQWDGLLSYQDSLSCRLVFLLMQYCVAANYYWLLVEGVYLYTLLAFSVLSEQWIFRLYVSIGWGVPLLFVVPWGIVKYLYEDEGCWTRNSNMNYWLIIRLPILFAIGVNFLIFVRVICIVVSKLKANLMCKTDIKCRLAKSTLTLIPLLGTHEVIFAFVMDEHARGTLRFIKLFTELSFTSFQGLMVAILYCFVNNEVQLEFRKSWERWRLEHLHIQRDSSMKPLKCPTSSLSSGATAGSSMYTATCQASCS

The target in the assay is Glucagon-like peptide 1 receptor (Homo sapiens) (UniProt P43220). The experiment in a line: qHTS of GLP-1 Receptor Inverse Agonists (Inhibition Mode). Also: nearly all actives have a fitted effect of over 55% in size. The note with it: HEK293 GLP-1R CRE-luciferase, luminescence, 24 h, GLP-1R form is constitutively active; series mostly up to 38.3 µM. The procedure, abridged:
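HEK293 cells stably co-expressing constitutively active GLP-1R and a cAMP-responsive luciferase reporter were seeded in DMEM with 10% Nu serum, given compounds after 12 h, and incubated 24 h at 37 deg C. Luminescence was then read.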
`O=C(CN1CCCCCC1)Nc1ccc(Cl)cc1F`: the Potency result was “inactive”.

For `COc1ccc(Cl)cc1NC(=O)CN(C)C(=O)c1cc2ccccc2cc1OC`, the Potency is 10 µM (active).

Consider `CCn1nc(C)cc1C(=O)N1CCCC(C(=O)c2cccc(OC)c2)C1` (stereo unspecified), for which the Potency entry is “inactive”.

For `CN1OC[C@@H]2CN(C(=O)c3cccnc3)[C@H](c3ccc(N4CCCCC4)cc3)C[C@@H]21`, the Potency result is “inactive”.

Take `C/C(COc1ccccc1)=N\NC(=O)c1nnn(-c2nonc2N)c1-c1ccc(C)cc1`: the Potency result is “inactive”.

With `CC(C)C[C@H]1CNC(=O)C(=O)N1C[C@@H]1CCCN1C[C@H](Cc1ccccc1)N1C[C@H](CC(C)C)N(CC2CCCCCC2)C(=O)C1=O`, the Potency result was “inactive”.

`CCOc1ccc(NS(=O)(=O)c2ccc(C(=O)NCC(c3ccccc3OC)N3CCCC3)cc2)cc1` (stereo unspecified): the Potency is 11.2 µM (active).

For `CN(C)c1nc(Nc2ccc(Cl)c(Cl)c2)nc(N(C)C)n1`, the Potency result is “inactive”.

`C[C@@H]1CN([C@H](C)CO)C(=O)CCCn2nncc2CO[C@@H]1CN(C)C(=O)OCc1ccccc1`: the Potency result is “inactive”.

`O=C(CN1CCN(Cc2ccccc2)CC1)NC(c1ccccc1)c1ccccc1`: the Potency is 10 µM (active).

With `CCOC(=O)C1=C(C)Nc2nc3ccccc3n2C1c1cccs1` (stereo unspecified), the Potency result was “inactive”.

For `O=S(=O)(c1ccccc1)N1CCc2ccccc21`, the Potency entry was “inactive”.

For `CCN(CC)C(=O)C1=C(C)N(Cc2ccc(C(C)(C)C)cc2)C(=O)C(CC(=O)NCc2cccc3ccccc23)C1` (stereo unspecified), the Potency is 11.2 µM (active).

For `Cc1cccc(C)c1N1CCN(S(=O)(=O)N2CCOCC2)CC1`, the Potency result was “inactive”.

With `NS(=O)(=O)c1ccc(CNC(=O)c2cccc(S(=O)(=O)N3CCc4ccccc43)c2)cc1`, the Potency result was “inactive”.

For `Cc1ccc2cccc(NC(=O)c3ccc(OC(C)C)cc3)c2n1`, the Potency entry is “inactive”.

Consider `CCCNC(=O)c1cc(C2CCCN(C(=O)c3ccc4c(c3)CCO4)C2)on1` (stereo unspecified), for which the Potency result was “inactive”.

With `Cc1cc2c(cc1C)N1C(=O)c3cc4ccccc4cc3NC(=O)C1C(=O)N2` (stereo unspecified), the Potency result was “inactive”.

For the compound `Cc1cccc(CN2CCN(C3CN(Cc4cn(Cc5cc(C)cc(C)c5)nn4)S(=O)(=O)C3)CC2)c1` (stereo unspecified), the Potency result was “inactive”.

With `O=C(Nc1ccc(Cl)cc1)c1csc([C@@H]2O[C@H](CO)[C@H](O)[C@H](O)[C@H]2O)n1`, the Potency entry was “inactive”.

`COc1ccc(CN2C(=O)C(CC(=O)NC3CCCCC3)CC(C(=O)N3CCOCC3)=C2C)cc1` (stereo unspecified): the Potency entry is “inactive”.

On to `O=C(Cc1cccs1)N/N=C/c1ccc(OCc2ccccc2)cc1`, for which the Potency result was “inactive”.

As for `Cc1cc(F)ccc1N1CCC(N2CCN(C)C(CCO)C2)CC1` (stereo unspecified), the Potency was 4.47 µM (active).

With `Nc1nonc1-n1nnc(C(=O)N/N=C/C2CCCCC2)c1-c1ccccc1`, the Potency entry was “inactive”.

In the case of `CC(=O)N1Cc2cc(C(=O)NCc3cccc(F)c3)nc(-c3cccc(C4=CCCCC4)c3)c2[C@H]1CCO`, the Potency entry is “inactive”.

As for `COc1ccc(NC(=O)CN2C(=O)C(c3ccccc3)=NC23CCCCCC3)cc1OC`, the Potency result is “inactive”.

In the case of `CCN(CCN(C)C)C(=O)c1ccc2nc(C)c(N(C)C(=O)CCc3ccccc3)n2c1`, the Potency entry was “inactive”.

With `NNC(=O)c1ccc(Cl)cc1Cl`, the Potency result was “inactive”.

As for `CC(C)(O)C1=C[N+](=O)CC=C1`, the Potency entry is “inactive”.

Take `CN1OC[C@@H]2CN(C(=O)C(C)(C)C)[C@H](c3ccc(-n4ccnc4)cc3)C[C@@H]21`: the Potency result was “inactive”.

In the case of `CN1/C(=c2/s/c(=C3/C(=O)N(c4ccccc4)NC3=Nc3ccccc3)n(C)c2=O)C(C)(C)c2ccccc21`, the Potency was 1.41 µM (active).

For `CCc1cccc(NC(=O)CCNS(=O)(=O)c2cccc3nonc23)c1`, the Potency entry was “inactive”.

Turning to `N#C/C(=C(/O)COc1cccc2ccccc12)c1nc2ccccc2[nH]1`, the Potency result was “inactive”.

For the compound `Cc1ccc(NC(=O)[C@H](Cc2ccccc2)NC(=O)CC[C@H]2O[C@@H](n3ccc(=O)[nH]c3=O)[C@H](O)[C@@H]2O)cc1C`, the Potency entry was “inactive”.

Consider `COc1ccccc1N1CCN(CCCCOc2ccc(F)cc2)CC1`, for which the Potency was 12.6 µM (active).

Consider `O=C1NC[C@H](CCCCN2CCN(CCc3ccccc3)C(=O)C2=O)N(CC2CCCCC2)C1=O`, for which the Potency result was “inactive”.

For the compound `C[C@@H]1CN([C@@H](C)CO)C(=O)CCCn2cc(nn2)CO[C@H]1CN(C)S(=O)(=O)c1ccc(-n2cccn2)cc1`, the Potency entry is “inactive”.

As to `O=C(NCCc1csc(-c2ccccc2)n1)c1ccccc1F`, the Potency entry was “inactive”.

For `O=C(COc1ccc(Br)cc1)OCC(=O)c1ccc[nH]1`, the Potency entry is “inactive”.

For the compound `COc1cc(SC)ccc1C(=O)Nc1nc(C)cs1`, the Potency is 1.12 µM (active).

In the case of `CC1(C(=O)Nc2ccc3c(c2)OCCO3)CCN1C(=O)Cc1cc(F)ccc1F` (stereo unspecified), the Potency result was “inactive”.

For the compound `OCCN1CCN(c2ncnc3c2ncn3[C@H]2CN(Cc3ccco3)C[C@@H](CO)O2)CC1`, the Potency entry was “inactive”.

For `O=C(O)C(=Cc1ccc([N+](=O)[O-])cc1)CCc1ccccc1`, the Potency result was “inactive”.

Regarding `CCOC(=O)N1CCN(C(=O)c2nn(-c3ccc(C)cc3)c(=O)c3c2c2ccccc2n3C)CC1`, the Potency result is “inactive”.

For `COc1ccc(NC(=O)CCCOc2ccc(C(C)=O)cc2)cc1S(=O)(=O)N1CCCCC1`, the Potency entry is “inactive”.

For `CCCC(=O)N1CCC1(C)C(=O)Nc1ccc(-n2cncn2)cc1` (stereo unspecified), the Potency result was “inactive”.

For `O=C(/C=C/[C@H]1O[C@@H](n2ccc(=O)[nH]c2=O)[C@H](O)[C@@H]1O)NCc1ccccn1`, the Potency entry is “inactive”.

As for `O=C(NCCC1CCCCN1S(=O)(=O)c1cccs1)C(=O)Nc1ccc(F)cc1F` (stereo unspecified), the Potency was 6.31 µM (active).

Regarding `Cc1ccc(OCc2n[nH]c(=S)n2-c2ccccc2)cc1`, the Potency entry was “inactive”.

For `Cc1ccccc1OCC(=O)Nc1ccc(N2CCN(C(=O)C(C)C)CC2)c(Cl)c1`, the Potency was 3.98 µM (active).

In the case of `CCOC(=O)C1(CCOc2ccccc2)CCN(C(=O)c2cncs2)CC1`, the Potency entry was “inactive”.

In the case of `CC1CCc2sc(C(=O)NCC(c3ccco3)N3CCCCC3)cc2C1` (stereo unspecified), the Potency was 8.91 µM (active).

In the case of `O=C(c1ccc(Cl)cc1)c1ccc(OCC(O)CN2CCCCC2)cc1` (stereo unspecified), the Potency was 5.01 µM (active).

With `CN(Cc1ccc(C(F)(F)F)cc1)C(=O)[C@H]1O[C@@H](n2cnc3c(N)ncnc32)[C@H](O)[C@@H]1O`, the Potency entry is “inactive”.

For the compound `Cc1ccc(-c2ccc(C3=CC(=O)CC(C)(C)C3=O)cc2)cc1`, the Potency entry was “inactive”.

For the compound `CCN1C(=O)[C@H]2[C@@H](c3ccc(C)cc3)N3C(=O)N(c4cccc(Br)c4)C(=O)[C@@]3(CC)[C@H]2C1=O`, the Potency entry is “inactive”.

In the case of `Cc1ccc(C(C)C)cc1OCC(=O)Nc1ccccc1N1CCCC1`, the Potency is 2.51 µM (active).

Consider `CCOc1cccc(C(=O)Nc2cnn(Cc3ccccc3)c2)c1`, for which the Potency is 10 µM (active).

As for `Cc1cccc(-c2cnc(C(O)c3cc(C)cc(C)c3)[nH]2)c1` (stereo unspecified), the Potency entry is “inactive”.

On to `CC(Sc1ccc(S(=O)(=O)N2CCN(C)CC2)cn1)C(=O)NC1CCCC(C)C1C` (stereo unspecified), for which the Potency result is “inactive”.

Take `COc1ccc(NC(=O)N(C)C[C@@H]2OCc3cn(nn3)CCCC(=O)N([C@H](C)CO)C[C@H]2C)c(OC)c1`: the Potency result is “inactive”.

`O=C(Cn1c(=O)nc(-c2ccccc2)c2cc(Cl)ccc21)NCc1ccc(Cl)cc1`: the Potency result was “inactive”.

With `CCCCCCNC(=O)O[C@]12C[C@@H](C(=O)OC)[C@@H](C(=O)OC)C[C@@]1(O)CN(S(=O)(=O)c1ccc(C)cc1)C2`, the Potency result was “inactive”.

As to `CCc1nnc(NC(=O)c2ccco2)s1`, the Potency result is “inactive”.

Regarding `O=C(CN1C(=O)NC2(CCc3ccccc32)C1=O)NC1CCCCC1` (stereo unspecified), the Potency result was “inactive”.

Consider `CC1(C(=O)NS(=O)(=O)Cc2cccc(Cl)c2)CCN1C(=O)Cc1ccc(Cl)cc1Cl` (stereo unspecified), for which the Potency result is “inactive”.

Regarding `COc1cc2c(cc1O)C(SC)=NC(C)(C)C2`, the Potency is 10 µM (active).

Consider `Cc1ccc(-n2ncc3c2CCCC3NC(=O)c2cnccn2)cc1C` (stereo unspecified), for which the Potency result is “inactive”.

Take `Cc1cc(S(=O)(=O)Nc2ccc(C(=O)NCC(c3ccco3)N3CCCC3)cc2)ccc1F` (stereo unspecified): the Potency entry is “inactive”.

As for `O=C(c1cccs1)N1C[C@H](n2cc(C3CC3)nn2)[C@@H](O)C[C@@H]1c1ccccc1`, the Potency entry was “inactive”.

For the compound `Cc1nnsc1C(=O)Nc1cccc(Cl)c1C`, the Potency result was “inactive”.

Turning to `CC(C)c1c(C(=O)N/N=C/c2ccccc2C(=O)O)nnn1-c1nonc1N`, the Potency entry was “inactive”.

As to `COc1ccccc1-c1sc2ccccc2c1-c1ccc(Br)nc1`, the Potency is 10 µM (active).

Regarding `COC(=O)c1ccc2nc(-c3ccc(C)cc3)c(Cc3ccc(OC)cc3C)n2c1`, the Potency result is “inactive”.

As for `CCN1CCCC1CNC(=O)c1ccc2c(c1)NC(=O)/C(=C\c1ccccc1F)S2` (stereo unspecified), the Potency is 11.2 µM (active).

In the case of `C=C1C(=O)OC2C1CCC(C)=CCCC1(C)OC21` (stereo unspecified), the Potency result is “inactive”.

For `COCCNC(=O)c1ccccc1-c1nc(-c2ccccc2Cl)no1`, the Potency entry was “inactive”.

Regarding `O=C(CN1CCCCCC1)Nc1ccc(Br)cc1[N+](=O)[O-]`, the Potency entry was “inactive”.

Regarding `COc1ccccc1NC(=O)CC(NCCN(C)C)C(=O)O` (stereo unspecified), the Potency entry is “inactive”.

In the case of `COc1ccc(NC(=O)CSc2nccn2Cc2ccc3c(c2)OCO3)cc1`, the Potency result is “inactive”.

Turning to `COn1c(-c2ccc(Cl)cc2Cl)nc2ncccc21`, the Potency result is “inactive”.

For `COc1ccccc1NC(=O)CSc1nnc(-c2ccoc2C)n1CCc1ccccc1`, the Potency was 7.94 µM (active).

As for `CC1(C(=O)NS(=O)(=O)c2cccc(F)c2)CCN1C(=O)Cc1cc(F)ccc1F` (stereo unspecified), the Potency result was “inactive”.

For the compound `O=C(Nc1ccccc1-c1nc2ccccc2[nH]c1=O)c1cccs1`, the Potency entry is “inactive”.

For `CC(=O)c1ccc(NC(=O)CCc2nc(-c3ccc(C)cc3)no2)cc1`, the Potency result is “inactive”.

Turning to `C[C@H]1CN([C@@H](C)CO)C(=O)CCCn2cc(nn2)CO[C@@H]1CN(C)S(=O)(=O)c1cccs1`, the Potency result was “inactive”.

On to `CC(=O)c1ccc(Nc2nc(C(N)c3ccccc3)cs2)cc1` (stereo unspecified), for which the Potency result was “inactive”.

As for `CCC[C@@H]1C[C@@]1(CCC)[C@@H](NC(=O)c1ccccc1)c1ccc(C(=O)OC)cc1`, the Potency was 5.01 µM (active).

For the compound `COc1cccc(NC(=O)N2CCCC2C(=O)NC2CCCCC2)c1` (stereo unspecified), the Potency result is “inactive”.

As to `O=C(CCCN1C(=O)/C(=C/c2cccs2)SC1=S)Nc1ccc(O)cc1`, the Potency is 5.01 µM (active).

Turning to `CC(=O)Nc1ccc(C=CC(=O)c2ccc([N+](=O)[O-])cc2)cc1`, the Potency entry is “inactive”.

As to `CSCc1nnc(NC(=O)c2ccc(S(=O)(=O)N3CCCCC3C)cc2)o1` (stereo unspecified), the Potency entry is “inactive”.

Take `COc1ccccc1N(C)S(=O)(=O)c1ccc(C(=O)N2CCC(C(N)=O)CC2)cc1`: the Potency entry is “inactive”.

Consider `COc1ccc(S(=O)(=O)N2CCC(C(=O)NCCC(=O)Nc3ccccc3OC)CC2)cc1`, for which the Potency entry was “inactive”.

Turning to `CC(=O)c1nn(-c2ccc(OC(F)(F)F)cc2)nc1Nc1ccccc1`, the Potency result was “inactive”.

`O=C(CC(c1ccccc1)c1cc(Cl)ccc1O)NCCN1CCOCC1` (stereo unspecified): the Potency entry was “inactive”.

On to `CCOC(=O)[C@]12CCC=C1N(Cc1ccccc1)C(=O)[C@H](CC(=O)N1CCCC1)C2`, for which the Potency entry was “inactive”.

As to `COc1ccc(NC(=O)C2=NNC(=O)CC2)cc1S(=O)(=O)N1CCCCC1`, the Potency result was “inactive”.

Take `Cc1ccc(C)c(C(O)c2ncc(-c3cccc4ccccc34)[nH]2)c1` (stereo unspecified): the Potency entry was “inactive”.

Take `OC[C@@H]1CN(Cc2cccs2)C[C@H](n2cnc3c(Nc4ccccc4)ncnc32)O1`: the Potency entry is “inactive”.

Take `CCCOc1ccc(NC(=O)CC2C(=O)N(C)C(=S)N2Cc2ccc3c(c2)OCO3)cc1` (stereo unspecified): the Potency was 10 µM (active).
